Bioassay records (PubChem)
A549 viability: counter-screen for Nrf2 inhibitors: cytotoxicity in A549 cells. A549 ARE-Fluc cells, CellTiter-Fluor viability, 18-24 h. Potency, µM (series often up to 46 µM), hits mostly inhibitors. hit rate 0.16% among 390,000. AID 504648
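Cytotoxicity counterscreen: CellTiter-Fluor fluorescence was measured in A549 ARE_Fluc cells after 18-24 h of compound exposure in a concentration series. The subsequent BugLite luminescent read reports ARE-luciferase activity.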
Nrf2 block: inhibitors of Nrf2 signaling | A549 ARE-Fluc reporter, luciferase luminescence, 18-24 h | Potency, µM (top dose mostly 46 µM), usual class: inhibitors | hit rate 2.1% among 360,000 | AID 504444; also: nearly all actives have a fitted effect of over 60% in size
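Cells were seeded and rested 2 h, then exposed to compounds for 18-24 h. CellTiter-Fluor was read first as a viability measure. BugLite was added 15 min before the final luminescent read of ARE-luciferase activity in A549 cells.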
TrxR1 substrate: rat thioredoxin reductase 1 substrate activity. O89049. purified TrxR1 substrate turnover, NADPH consumption readout. Potency, µM (series often up to 114 µM). hit rate 0.01% among 390,000; also: nearly all actives have a fitted effect of over 50% in size
Target sequence (O89049 whole entry, looked up): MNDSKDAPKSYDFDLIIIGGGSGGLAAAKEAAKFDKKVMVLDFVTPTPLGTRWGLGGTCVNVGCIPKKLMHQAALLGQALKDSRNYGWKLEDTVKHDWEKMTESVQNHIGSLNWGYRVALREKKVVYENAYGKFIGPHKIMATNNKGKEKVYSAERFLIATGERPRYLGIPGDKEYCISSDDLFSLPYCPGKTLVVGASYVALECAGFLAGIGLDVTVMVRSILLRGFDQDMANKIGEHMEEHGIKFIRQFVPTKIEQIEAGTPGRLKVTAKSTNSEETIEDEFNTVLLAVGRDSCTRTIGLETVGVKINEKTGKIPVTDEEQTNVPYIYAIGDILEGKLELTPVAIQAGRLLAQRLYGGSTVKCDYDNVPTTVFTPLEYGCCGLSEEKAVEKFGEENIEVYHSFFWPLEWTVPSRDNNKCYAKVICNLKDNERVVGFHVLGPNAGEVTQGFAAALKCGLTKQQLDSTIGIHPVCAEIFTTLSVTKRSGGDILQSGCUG
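Rat TrxR1, dispensed at 90 nM, was prereduced with 400 uM NADPH (final) for 5 min at ~22 deg C, then incubated with compound 15 min before 400 uM selenite. A first-read NADPH fluorescence drop versus no-compound background flagged substrates.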
TrxR1 inh: blocks rat thioredoxin reductase 1; O89049; recombinant rTrxR1, NADPH fluorescence consumption, selenite substrate; Potency, µM (top dose mostly 114 µM), most hits filed as inhibitors; hit rate 1% among 390,000; also: nearly all actives have a fitted effect of over 65% in size
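Rat TrxR1 (90 nM in the dispensed reagent) was pre-reduced with 400 uM NADPH for 5 min at room temperature, then incubated with compound for 15 min. After 400 uM selenite was added, NADPH fluorescence (Ex 340/Em 450 nm) was followed for 8 min.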
Nrf2 activator: Nrf2 pathway activation; AREc32 ARE-luciferase reporter (MCF7-derived line), luminescence, 24 h; Potency, µM (top dose mostly 46.1 µM), actives largely listed as activators; hit rate 0.31% among 410,000; AID 624171; also: nearly all actives have a fitted effect of over 65% in size
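Luciferase luminescence (Steady-Glo, 30 min at room temperature) served as the read-out of ARE activation in AREc32 cells treated with compounds for 24 hr at 37 deg C.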
GALK inh: blocks human galactokinase activity | hit rate 0.007% among 270,000 | Potency, µM (highest dose often 57.5 µM), hits mostly inhibitors | Purified GALK, Kinase-Glo residual ATP luminescence | P51570
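ATP-depletion format; final 35 uM ATP, 100 uM D-galactose, 5 nM enzyme; pH 8.0 HEPES/Mg2+ buffer; 60 min RT; luminescence read 10 min after detection reagent.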
Hits are given with their value; n = inactive; u = inconclusive; x = no result given; [ ] = dose if it differs, or a comment. Hits are enriched below; roughly 3% of the tested compounds scored in any of these assays. Calls follow the shape of the dose curve; as a rule, active = well fitted curve in the direction sought with a large enough effect; inconclusive = small, poorly fitted or top-dose-only effect, or another doubt; inactive = no such curve, though single readings can be large; an effect the other way counts as inactive or inconclusive.

SMILES	A549 viability	Nrf2 block	TrxR1 substrate	TrxR1 inh	Nrf2 activator	GALK inh
Cc1ccc(C(=O)Nc2ccc(S(=O)(=O)N3CCc4ccccc4C3)cc2)o1	n	x	n	n	n	n
COc1ccc(NC(=O)c2oc3ccccc3c2NC(=O)Cc2ccc(F)cc2)c(OC)c1	n	n	n	n	n	x
COc1ccc(CN(C(=O)/C=C/c2ccco2)C2CCS(=O)(=O)C2)cc1 (centres undefined)	n	n	n[11.4 µM]	n	n	n
COc1ccc(Cn2c(SCc3ccc(C(=O)NC4CCCC4)cc3)nc3ccncc32)cc1	n	16µM	n	n	n	x
C[N+](C)(C)c1ccc(/C=C/c2ccnc3ccccc23)cc1	x	x	n	u	x	x
O=C(Cc1ccc([N+](=O)[O-])cc1)c1c(O)cc(O)cc1O	n	n	n	3.55µM	n	n
O=S(=O)(NC1CC1)c1ccc(S(=O)(=O)N2CCCc3ccccc32)cc1	n	23µM	n	n	n	n
Nc1c(N2CCCC2)cc(Cl)c2nonc12	u	16.4µM	n	25.1µM	n	n
COc1cc(NC(=O)c2cc3c(=O)oc4ccc(C)cc4c3s2)cc(OC)c1OC	n	n	n	n	n	x
Cc1nn(C2CCS(=O)(=O)C2)c(Cl)c1/C=C/C(=O)OCC(=O)c1c[nH]c2ccccc12 (centres undefined)	u	u	n	n	n	n
CCN(CC)CCCNC(=O)c1nn(C)c2c1CS(=O)(=O)c1ccccc1-2	n	18µM	n	n	n	x
Cn1cccc1CC(=O)N/N=C/c1cccc2ccccc12	n	n	n	n	n	n
CCOC(=O)C1CCCN(C(=O)c2ccc(Cl)c(S(=O)(=O)N3CCCCC3)c2)C1 (centres undefined)	n	n	n	n	n	n
C=C(CC)C(=O)c1ccc(OCC(=O)O)c(Cl)c1Cl	n	u	n	40µM	u	n
CC(=O)c1[nH]c(C)c(C(=O)N2CCCC(Nc3ccc(C(C)C)cc3)C2)c1C (centres undefined)	u	14.6µM	n	n	n	n
Cc1ccc(NC(=O)Cn2c(=O)n(Cc3nc(C)no3)c(=O)c3ccccc32)c(Cl)c1	n	n	n	n	n	x
CSCCC(NC(=O)c1ccc(Cl)cc1Cl)C(=O)N1CCCCCCC1 (centres undefined)	n	n	n	n	n	x
N#C/C(=C\c1ccc(N2CCOCC2)o1)C(=O)NC1CCCCC1	n	u	n	u	n	n
CC(C)(C)OC(=O)Cc1nnc(-c2nc3ccccc3[nH]2)s1	n	u	x	x	x	x
CCc1nnc(NS(=O)(=O)c2ccc(Nc3ccc([N+](=O)[O-])c4nonc34)cc2)s1	23µM	n	n	n	n	n
CCOC(=O)c1c(C)[nH]c(CCC(=O)Nc2ccc(C)c(F)c2)c1C	n	x	n	n	n	x
Cc1cccc(NC(=O)CSc2nc(N)cc(N)n2)c1	n	n	n	n	n	n
O=C(C=P(c1ccccc1)(c1ccccc1)c1ccccc1)c1ccccc1-c1ccccc1C(=O)C=P(c1ccccc1)(c1ccccc1)c1ccccc1	4.61µM	2.06µM	n	u	n	x
Cc1nc2cc(-c3cccc(F)c3)nn2c(C)c1CCC(=O)NC(C)CCc1ccco1 (centres undefined)	n	0.82µM	n	u	n	n
O=C(OCC#CCSc1nnc(-c2cccc3ccccc23)o1)c1sc2ccccc2c1Cl	n	n	x	x	x	x
SMILES	A549 viability	Nrf2 block	TrxR1 substrate	TrxR1 inh	Nrf2 activator	GALK inh
CCN(CC)c1ccc(/C=N/Nc2ccccc2)c(O)c1	n	x	n	8.9µM	n	n
Cc1cc(=S)cc(C)n1CCCO	u	n	n	13µM	n	n
CCOC(=O)C1CCN(Cc2ccc(O)c3ncccc23)CC1	n	u	n	7.08µM	n	n
O=C(CCc1ccccc1)c1ccc2c(c1)OCCCO2	n	u	n	n	n	n
CCc1ccc(C2NC(=O)c3[nH]nc(-c4cccc(OC)c4)c32)cc1 (centres undefined)	n	7.31µM	n	n	n	x
NS(=O)(=O)c1ccc(NC(=O)c2ccc(S(=O)(=O)N3CCc4ccccc43)cc2)cc1	n	n	n	n	n	n
CC(=O)c1ccc2noc(-c3ccc(C)cc3)c2c1	n	n	n	7.1µM	n	n
Cc1occc1C(=O)N/N=C/c1ccc(-c2ccccc2)cc1	n	u	n	n	n	n
Cc1noc2ncnc(N3CCCC(C(=O)Nc4cccc(C(F)(F)F)c4)C3)c12 (centres undefined)	n	5.8µM	n	n	n	x
COc1cc(/C=c2\[nH]c(=O)/c(=C/c3cc(OC)c(OC)c(OC)c3)[nH]c2=O)cc(OC)c1OC	x	x	n	n	x	x
COc1ccc(-c2nc3c4ccccc4n(CC(=O)Nc4ccc(C(C)C)cc4)c(=O)n3n2)cc1	n	x	n	n	n	x
N#Cc1c(C(F)(F)F)cc(-c2cccs2)nc1SCc1ccc(Cl)nc1	n[1.84 µM]	n	n	50.1µM	n	n
CC1CCN(S(=O)(=O)c2ccc(NC(=O)Cc3ccc(S(=O)(=O)N4CCOCC4)s3)cc2)CC1	n	u	n	n	n	x
CC(=O)Nc1ccc(-c2csc(NC(=O)Cc3cccc(F)c3)n2)cc1	n	21µM	n	n	n	n
CCOC(=O)c1cc2c(=O)n3ccccc3nc2n(CC2CCCO2)c1=NC(=O)c1ccccc1OCC (centres undefined)	n	n[9.27 µM]	n	n	n	x
CCCCN1C(=O)c2[nH]nc(-c3ccccc3O)c2C1c1ccc(OCc2ccccc2)cc1 (centres undefined)	u	14.6µM	n	n	n	x
O=C(CSc1nc(-c2ccccc2)[nH]c1-c1ccccc1)Nc1ccc2c(c1)OCCO2	n	u	n	n	n	x
CC(=O)c1ccc(OCc2cc(C(=O)N3CCCCC3c3cccnc3)no2)cc1 (centres undefined)	n	n	n	n	n	n
O=C(CS(=O)(=O)c1cccc2nsnc12)Nc1ccccc1	n	x	n	n	n	x
CCOC(=O)c1c(C)[nH]c(C(=O)OC(C)C(=O)Nc2ccc(C)cc2)c1C (centres undefined)	x	x	x	x	n	x
Cn1nnnc1Sc1ncnc2scc(-c3ccc(-c4ccccc4)cc3)c12	n	n	n	n	u	x
O=C(NCc1ccc(F)cc1)C(c1ccccc1)c1ccccc1	n	n	n	n	n	n
Cc1ccc2nc(-c3ccccc3F)c(Nc3ccc(Cl)cc3)n2c1	n	u	n	n	n	x
c1coc(CNc2ncnc3c2[nH]c2ccccc23)c1	n	16.4µM	n	n	x	x
COc1ccc2oc(=O)c(C(=O)NCCc3c(C)[nH]c4c(Cl)cccc34)cc2c1	n	n	n	n	n	x
COc1ccccc1NC(=O)CCn1nc(-c2ccccc2)c2ccccc2c1=O	u	23µM	n	n	n	x
Cc1cc(Br)cn2c(Cc3ccccc3)c(-c3cccc(Br)c3)nc12	x	x	x	x	n	x
COc1ccccc1NS(=O)(=O)c1ccc2oc(SCc3ccc(F)cc3)nc2c1	n	23µM	n	n	n	n
C[C@H](C(=O)OCO/N=[N+](\[O-])N1CCCC1)c1cccc2ccccc12	n	n	n	17.8µM	x	x
O=C(CSc1nc2ccccc2c(=O)n1Cc1ccco1)c1ccc(F)cc1	n[1.84 µM]	11.6µM	n	n	n	n
